Screening results from PubChem.
CYP2C19 inh – inhibitors of human CYP2C19. P33261. CYP2C19 Supersomes, luciferin-H EGE luminescence, 30 min. inhibition, % at 5 µM. AID 778. actives 21% (n = 96,000);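 active = CYP2C19 inhibition above a set limit at 5 µM in the primary screen, cut at about 50% in these data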;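 note: plate controls were negative control wells for no effect and 2.5 mM tranylcypromine positive control for full effect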
CYP2C19 activ – cytochrome P450 2C19 (human) activation; AID 1025; 96,000 tested, under 10 active; recombinant CYP2C19, luciferin-H EGE luminescence; hits give high values; 0 = fully inhibited enzyme, 1 = untreated enzyme; activation factor at 5 µM;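 active = activation factor of at least 2 at 5 µM in the primary screen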;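 note: 0 = wells with 2.5 mM tranylcypromine and 1 = vehicle-only wells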
CYP2C9 inhib – blocks human cytochrome P450 2C9; P11712; CYP2C9 Supersomes, luciferin-H conversion, luminescence; inhibition, % at 5 µM; actives 20% (n = 96,000);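 active = blocking of liver enzyme CYP2C9 beyond about 50% at 5 µM, limit read from the data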
Target sequence (P11712 whole entry, looked up): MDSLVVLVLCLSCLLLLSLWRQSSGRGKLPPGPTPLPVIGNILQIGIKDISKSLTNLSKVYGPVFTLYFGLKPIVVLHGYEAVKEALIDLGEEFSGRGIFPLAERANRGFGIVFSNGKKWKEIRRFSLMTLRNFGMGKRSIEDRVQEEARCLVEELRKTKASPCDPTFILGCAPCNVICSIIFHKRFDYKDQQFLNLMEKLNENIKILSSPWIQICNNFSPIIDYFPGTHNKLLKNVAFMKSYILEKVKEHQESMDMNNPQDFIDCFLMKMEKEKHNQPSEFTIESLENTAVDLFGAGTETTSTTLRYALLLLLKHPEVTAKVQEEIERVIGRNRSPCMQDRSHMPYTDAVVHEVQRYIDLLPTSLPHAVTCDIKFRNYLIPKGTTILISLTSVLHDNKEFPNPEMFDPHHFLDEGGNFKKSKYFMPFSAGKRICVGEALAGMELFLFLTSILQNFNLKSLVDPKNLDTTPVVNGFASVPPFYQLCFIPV
CYP2C9 activ – increases human cytochrome P450 2C9 activity | P11712 | recombinant CYP2C9, luciferin-H conversion, luminescence; hits give high values; factor 1 = untreated enzyme, 0 = blocked | activation factor at 5 µM | actives 1.4% (n = 96,000) | AID 1024;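 active = activation factor of 2 or more for CYP2C9 at a 5 µM dose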;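 note: 0 = sulfaphenazole-blocked wells and 1 = vehicle-only wells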
* hit, by the source's call. Rows were chosen to be rich in hits. Some 31% of all compounds tested hit in one or more screens of this group.

SMILES	CYP2C19 inh	CYP2C19 activ	CYP2C9 inhib	CYP2C9 activ
C=CCNC(=O)c1onc(CSc2ccccc2)c1C(=O)O	13	0.9	31	0.7
Cc1c(Cl)cccc1-n1c(SCC(=O)N(C)Cc2ccccc2)nnc1-c1ccncc1	90*	0.1	83*	0.2
O=S(=O)(Nc1ccc2c(c1)OCCO2)c1ccc2oc3ccccc3c2c1	100*	0	98*	0
CC(=Nc1ccc2c(c1)nc(CO)n2C)C1=C(O)CC(C)(C)CC1=O	15	0.9	26	0.7
CCn1c(SCC(=O)NC(C)(C)C)nnc1-c1ccccn1	73*	0.3	23	0.8
COc1cc(C2c3c(oc4ccccc4c3=O)C(=O)N2c2ccc(C)cn2)ccc1O (stereo not drawn)	9	0.9	68*	0.3
O=S(=O)(c1ccc2c(c1)OCCO2)N1CCC(O)(c2ccc(Cl)cc2)CC1	98*	0	12	0.9
O=C(c1ccc(Br)o1)N1CCN(c2ccc3nnc(-c4ccc(F)cc4)n3n2)CC1	16	0.8	67*	0.3
COc1ccc(CC(=O)NCc2cccs2)cc1OC	43	0.6	-2	1
Cc1ccc(OCc2nnc(SCC(=O)c3ccccc3)n2Cc2ccco2)cc1	97*	0	95*	0
O=C(O)c1ccc(NS(=O)(=O)c2ccc3c(c2)OCCO3)cc1	-17	1.2	-19	1.2
COCCOC(=O)C1=C(C)NC2=C(C(=O)CCC2)C1c1cc2c(cc1Br)OCO2 (stereo not drawn)	96*	0	79*	0.2
COCCNCc1ccccc1	-30	1.3	-14	1.1
Cc1cc(C)nc(NC2=NCC(=O)N2CCc2c[nH]c3ccccc23)n1	27	0.7	50	0.5
CCOC(=O)c1c(NC(=O)CN2CCOCC2)sc(C(=O)NC)c1C	37	0.6	39	0.6
CCOc1ccc(C(=O)OCC(=O)Nc2cc(C)on2)cc1OCC	17	0.8	13	0.9
Cc1cc(C(=O)NCc2ccc(C(=O)O)o2)c(C)o1	0	1	5	1
O=C(NCCOc1ccccc1)c1ncn[nH]1	-4	1	-10	1.1
CCOC(=O)C1=C(CSc2nc3ccccc3s2)NC(=O)NC1c1cc(C)ccc1C (stereo not drawn)	68*	0.3	78*	0.2
Cc1ccc(CNC(=O)Cn2c(=O)oc3ccccc32)o1	24	0.8	0	1
O=C(CCN1C(=O)c2ccccc2C1=O)Nc1ccc(-c2nc3ccccc3o2)cc1	5	1	15	0.9
O=C(CCCc1nc(-c2ccccc2)no1)N1CCOCC1	37	0.6	-11	1.1
COc1ccc(C2C(C(=O)NCc3cccnc3)c3ccccc3C(=O)N2C)cc1OC (stereo not drawn)	-14	1.1	70*	0.3
CCN(CC)S(=O)(=O)c1cccc2cccnc12	34	0.7	-379	4.8*
CC(C)(C)c1ccc(CN2N=Nc3ccccc3S2(=O)=O)cc1	5	1	-10	1.1
SMILES	CYP2C19 inh	CYP2C19 activ	CYP2C9 inhib	CYP2C9 activ
COc1ccc(NC(=O)c2cccc(OC(F)F)c2)cc1Cl	69*	0.3	-13	1.1
Cc1cc(OCc2nc(-c3ccc(NC(=O)c4cccnc4)cc3)no2)ccc1Cl	5	0.9	23	0.8
Cc1cccc(-n2c(CNC(=O)c3ccc(S(=O)(=O)N4CCCC4)cc3)n[nH]c2=S)c1	53*	0.5	5	0.9
FC(F)(F)c1cnc(/C=C/Nc2ccccc2Cl)c(Cl)c1	-2	1	24	0.8
CC(=O)Nc1ccc2ccccc2c1	29	0.7	5	1
Cc1[nH]n(-c2ccccc2)c(=O)c1C1(C(F)(F)F)C(=O)N(c2ccccc2)C2=C1C(=O)CC(C)(C)C2 (stereo not drawn)	20	0.8	73*	0.3
Cc1ccc(S(=O)(=O)N2CCN(c3ncnc4c3cnn4-c3ccccc3)CC2)cc1	-12	1.1	-17	1.2
COC(=O)c1cc(NC(=O)CN(c2ccccc2OC)S(=O)(=O)c2ccccc2)ccc1Cl	52*	0.5	97*	0
COc1cccc(-c2nnc3sc(-c4ccc(Cl)cc4)nn23)c1	36	0.6	66*	0.3
CC(=O)Nc1ccc(C(=O)CSc2nnc(C)o2)cc1	2	1	3	1
CC1=C(C(=O)OCc2ccccc2)C(c2ccc(C)o2)C2=C(CCCC2=O)N1 (stereo not drawn)	69*	0.3	70*	0.3
Cn1c(=O)c2c(nc(Sc3ncccn3)n2Cc2ccccc2Cl)n(C)c1=O	11	0.9	22	0.8
Cc1cc(N2CCC(N(C)C3CCCC3)CC2)nc2cc(O)ccc12	14	0.9	4	1
Cc1cc(C(=O)OCC(=O)N2CCN(C(=O)c3ccco3)CC2)c(C)n1-c1ccc(F)cc1	48	0.5	42	0.6
O=C(NCCN1CCN(C(=O)c2cccs2)CC1)c1cccs1	10	0.9	43	0.6
COC(=O)c1ccc(NC(=O)c2ccc(N(C)S(C)(=O)=O)cc2)cc1	1	1	5	0.9
O=C(COc1ccc2oc(-c3ccccc3)cc(=O)c2c1)NCc1ccco1	24	0.8	58*	0.4
O=C(COC(=O)c1cccs1)c1ccc2c(c1)OCCO2	83*	0.2	87*	0.1
CCC(C)C(NC(C)=O)C(=O)NC(=O)NC(c1ccccc1)c1ccccc1 (stereo not drawn)	78*	0.2	80*	0.2
COc1ccc(N2CSC3=C(C#N)C(c4ccc(OC)c(OC)c4)CC(=O)N3C2)c(OC)c1 (stereo not drawn)	-2	1	14	0.9
O=C(NCc1ccco1)c1ccc(C(=O)NCc2ccco2)s1	5	1	33	0.7
COc1ccc(OC)c(S(=O)(=O)n2cccn2)c1	5	0.9	-23	1.2
CCOc1ccccc1N1CCN(Cc2cccc(OC)c2OC)CC1	48	0.5	-7	1.1
Cc1ccc(CNc2nc(N)c([N+](=O)[O-])c(Nc3cccc(F)c3)n2)cc1	50*	0.5	65*	0.3
CCn1ncc(C2=NOC(C(=O)NCc3ccccc3)C2)c1C (stereo not drawn)	57*	0.4	23	0.8
SMILES	CYP2C19 inh	CYP2C19 activ	CYP2C9 inhib	CYP2C9 activ
CCN=C(NCC)SC1CC(=O)N(c2ccc(OC)cc2)C1=O (stereo not drawn)	70*	0.3	-2	1
COc1cc2c3c(c1)C1(C(=O)N3C(C)(C)C=C2C)C(C#N)=C(N)Oc2cc(C)oc(=O)c21 (stereo not drawn)	55*	0.4	27	0.7
CCCCSc1nnc([C@H](C)NC(=O)OC(C)(C)C)o1	75*	0.2	33	0.7
C=CCn1c(SCC(=O)NC2CCCC2)nc2scc(-c3ccco3)c2c1=O	87*	0.1	92*	0.1
CC1=NOC(=O)/C1=C\c1ccc(-c2cc(Cl)ccc2Cl)o1	60*	0.4	4	1
CS(=O)(=O)N1Cc2ccccc2CC1C(=O)Nc1ccccc1C(N)=O (stereo not drawn)	5	0.9	9	0.9
COc1ccc(OCc2nnnn2-c2ccccc2)cc1	69*	0.3	21	0.8
